# For part of these data: Entries with a potency or affinity are not part of this list. Active and inactive are the calls of the source.
# Settings: Ebola virus entry assay, green fluorescence channel
# Wherever efficacy is given: 0% is about no effect.
row,Compound,efficacy
1,O=C(c1ccccc1)c1ccc2n1CCC2C(=O)O (configuration not stated),22% (inactive)
2,Cc1cccc(Nc2ccccc2C(=O)O)c1C,32.2% (inactive)
3,O=C(OC1C[C@H]2CC[C@@H](C1)[N+]21CCCC1)C(O)(c1ccccc1)c1ccccc1 (some centres not stated),12.9% (inactive)
4,Cc1onc(-c2c(Cl)cccc2Cl)c1C(=O)N[C@@H]1C(=O)N2[C@@H]1SC(C)(C)[C@@H]2C(=O)O,26.4% (inactive)
5,O[C@@H]1CO[C@H]2[C@@H]1OC[C@@H]2O,15.8% (inactive)
6,CCOc1ccccc1OCCN[C@H](C)Cc1ccc(OC)c(S(N)(=O)=O)c1,-10.5% (inactive)
7,CNCCc1ccccn1,-10.7% (inactive)
8,CC[N+](C)(C)c1cccc(O)c1,-13.4% (inactive)
9,CC(=O)N[C@@H](CS)C(=O)O,-17.9% (inactive)
10,COc1cc(C(=O)NCc2ccc(OCCN(C)C)cc2)cc(OC)c1OC,33.3% (inactive)
11,CC(C)(C)NC(=O)[C@@H]1CN(Cc2cccnc2)CCN1C[C@@H](O)C[C@@H](Cc1ccccc1)C(=O)N[C@H]1c2ccccc2C[C@H]1O,-17.5% (inactive)
12,COc1ccc2nc(S(=O)Cc3ncc(C)c(OC)c3C)[nH]c2c1 (configuration not stated),22.2% (inactive)
13,O=C(CCCCCCC(=O)Nc1ccccc1)NO,-11.4% (inactive)
14,NS(=O)(=O)c1cc2c(cc1C(F)(F)F)NCNS2(=O)=O,-34.5% (inactive)
15,CCCC(=O)Nc1ccc(OCC(O)CNC(C)C)c(C(C)=O)c1 (configuration not stated),8.06% (inactive)
16,CCC1(c2ccccc2)C(=O)NCNC1=O,-13.6% (inactive)
17,CCCc1cc(=O)[nH]c(=S)[nH]1,10.6% (inactive)
18,NCCC(O)(P(=O)(O)O)P(=O)(O)O,-9.39% (inactive)
19,C[C@@H]1C[C@H]2[C@@H]3CCC4=CC(=O)C=C[C@]4(C)[C@@]3(F)[C@@H](O)C[C@]2(C)[C@@]1(O)C(=O)CO,-13.7% (inactive)
20,N[C@@H](C(=O)N[C@@H]1C(=O)N2C(C(=O)O)=C(Cl)CS[C@H]12)c1ccccc1,26% (inactive)

# Settings: Ebola virus entry assay, blue channel fluorescence
row,Compound,outcome
1,CS(=O)(=O)OCCCCOS(C)(=O)=O,inactive
2,Cc1oncc1C(=O)Nc1ccc(C(F)(F)F)cc1,inactive
3,CCCCNC(=O)NS(=O)(=O)c1ccc(C)cc1,inactive
4,COc1ccccc1OCC(O)CN1CCN(CC(=O)Nc2c(C)cccc2C)CC1 (configuration not stated),inactive
5,Cn1cnc([N+](=O)[O-])c1Sc1ncnc2nc[nH]c12,inactive
6,O=C(O)CCNC(=O)c1ccc(N=Nc2ccc(O)c(C(=O)O)c2)cc1,inactive
7,Cc1[nH]c(=O)c(C#N)cc1-c1ccncc1,inactive
8,Nc1nnc(-c2cccc(Cl)c2Cl)c(N)n1,inactive
9,CCCCN1C[C@H](O)[C@@H](O)[C@H](O)[C@H]1CO,inactive
10,O=P(O)(O)C(O)(Cc1cccnc1)P(=O)(O)O,inactive
11,CO[C@@]12[C@H](COC(N)=O)C3=C(C(=O)C(C)=C(N)C3=O)N1C[C@@H]1N[C@@H]12,inactive
12,CN/C(=C\[N+](=O)[O-])NCCSCc1ccc(CN(C)C)o1,inactive
13,CCN(CC)CCNC(=O)c1cc(Cl)c(N)cc1OC,inactive
14,CCC1C(=O)OCC1Cc1cncn1C (configuration not stated),inactive
15,Cn1c(=O)c2c(ncn2CC(O)CO)n(C)c1=O (configuration not stated),inactive
16,Oc1cn2c(n1)Nc1ccc(Cl)c(Cl)c1C2,inactive
17,CCCCNc1ccc(C(=O)OCCOCCOCCOCCOCCOCCOCCOCCOCCOC)cc1,inactive
18,O=C(c1ccccc1)c1ccc2n1CCC2C(=O)O (configuration not stated),inactive
19,Cc1cccc(Nc2ccccc2C(=O)O)c1C,inactive

row,Compound,outcome
1,O=C(OC1C[C@H]2CC[C@@H](C1)[N+]21CCCC1)C(O)(c1ccccc1)c1ccccc1 (some centres not stated),inactive
2,Cc1onc(-c2c(Cl)cccc2Cl)c1C(=O)N[C@@H]1C(=O)N2[C@@H]1SC(C)(C)[C@@H]2C(=O)O,inactive
3,O[C@@H]1CO[C@H]2[C@@H]1OC[C@@H]2O,inactive
4,CCOc1ccccc1OCCN[C@H](C)Cc1ccc(OC)c(S(N)(=O)=O)c1,inactive
5,CNCCc1ccccn1,inactive
6,CC[N+](C)(C)c1cccc(O)c1,inactive
7,CC(=O)N[C@@H](CS)C(=O)O,inactive
8,COc1cc(C(=O)NCc2ccc(OCCN(C)C)cc2)cc(OC)c1OC,inactive
9,CC(C)(C)NC(=O)[C@@H]1CN(Cc2cccnc2)CCN1C[C@@H](O)C[C@@H](Cc1ccccc1)C(=O)N[C@H]1c2ccccc2C[C@H]1O,inactive
10,COc1ccc2nc(S(=O)Cc3ncc(C)c(OC)c3C)[nH]c2c1 (configuration not stated),inactive
11,O=C(CCCCCCC(=O)Nc1ccccc1)NO,inactive
12,NS(=O)(=O)c1cc2c(cc1C(F)(F)F)NCNS2(=O)=O,inactive
13,CCCC(=O)Nc1ccc(OCC(O)CNC(C)C)c(C(C)=O)c1 (configuration not stated),inactive
14,CCC1(c2ccccc2)C(=O)NCNC1=O,inactive
15,CCCc1cc(=O)[nH]c(=S)[nH]1,inactive
16,NCCC(O)(P(=O)(O)O)P(=O)(O)O,inactive
17,C[C@@H]1C[C@H]2[C@@H]3CCC4=CC(=O)C=C[C@]4(C)[C@@]3(F)[C@@H](O)C[C@]2(C)[C@@]1(O)C(=O)CO,inactive
18,N[C@@H](C(=O)N[C@@H]1C(=O)N2C(C(=O)O)=C(Cl)CS[C@H]12)c1ccccc1,inactive

# — PubChem BioAssay (NCATS)
